Compound activity (PubChem)
CHT PAM – human CHT allosteric activation | CHT-expressing cells, membrane potential dye, choline EC20; active compounds read high; LV-AA mutant CHT in HEK293 cells | Q9GZV3 | B-score at 10 µM | actives 0.49% (n = 310,000);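 active means initial fluorescence not abnormally high and integrated response B-score, plate-corrected, over 3 SD above library mean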
CHT inh – inhibitors of human choline transporter CHT; CHT-expressing cells, membrane potential dye, choline response; active compounds read low; actives 0.86% (n = 310,000); B-score at 10 µM; Q9GZV3; AID 488975;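 active means B-score over 3 SD under the library average, and starting fluorescence ratio not unusually high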;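 further: choline stimulus applied at its EC90 after an EC20 pre-addition; B-score computed on integrated fluorescence ratio after choline addition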
ANO1 activ – activates or potentiates the mouse TMEM16A chloride channel. B-score at 10 µM. AID 623877. HEK293 TMEM16A/YFP-H148Q/I152L, iodide quench fluorescence; active compounds read low. Q8BHY3. actives 0.3% (n = 340,000);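 active means fluorescence-ratio B-score plate-corrected deviation score at least 3 library SD below zero, with starting fluorescence score within 5 deviations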;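 further: channel opened by trigger with iodide after compound preincubation; score built on the fluorescence ratio of max minus min over baseline; more negative score means more quench and so TMEM16A activation or potentiation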
HDAC3 inhib – inhibitors of human histone deacetylase 3; actives 0.15% (n = 320,000); inhibition, % at 8.3 µM; O15379; recombinant HDAC3, fluorogenic peptide/trypsin coupled, fluorescence; in the data active means inhibition above about 26%, passing the limit was not always enough
Target sequence (O15379 whole entry, looked up): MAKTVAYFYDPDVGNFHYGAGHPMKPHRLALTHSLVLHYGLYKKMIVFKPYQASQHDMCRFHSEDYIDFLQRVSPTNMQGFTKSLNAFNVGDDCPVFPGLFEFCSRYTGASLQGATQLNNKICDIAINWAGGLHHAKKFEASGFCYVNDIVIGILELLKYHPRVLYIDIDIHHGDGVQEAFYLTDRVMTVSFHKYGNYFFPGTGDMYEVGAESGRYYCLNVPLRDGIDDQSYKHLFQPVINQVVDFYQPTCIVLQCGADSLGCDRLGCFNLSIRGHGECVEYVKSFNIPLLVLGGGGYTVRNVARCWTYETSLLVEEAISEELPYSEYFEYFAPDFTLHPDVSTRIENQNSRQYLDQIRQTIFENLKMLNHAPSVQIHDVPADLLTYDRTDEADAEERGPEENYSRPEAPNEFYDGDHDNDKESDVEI
ANO1 block – blocks the mouse calcium-activated chloride channel TMEM16A; Q8BHY3; HEK293 TMEM16A/YFP iodide influx fluorescence, ionomycin; normalized B-score (activity score, 25-100; higher = stronger inhibition) at 10 µM; actives 1.2% (n = 310,000); AID 588511;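 active means ratio plate-corrected score three or more library SD toward inhibition, starting fluorescence score within five deviations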;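 further: score derived from kinetic fluorescence span divided by baseline fluorescence per well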
PHOSPHO1 block – PHOSPHO1 (human) inhibition; Q8TCT1; recombinant PHOSPHO1, absorbance phosphatase assay; inhibition, % at 13.3 µM; actives 1.1% (n = 290,000); AID 1565; in the data active means inhibition above about 60%
An asterisk follows results filed as active; i = inactive; u = inconclusive; x = not tested or not shown. Shown are actives, neighbours in structure and some others; about 3.2% of the full set was active somewhere.

SMILES	CHT PAM	CHT inh	ANO1 activ	HDAC3 inhib	ANO1 block	PHOSPHO1 block
CCOC(=O)c1c(-c2ccco2)csc1N	i	i	i	7	i	80*
COc1ccc(-n2ncc3c(NCC(C)C)ncnc32)cc1	i	i	i	-2	i	14
O=S(=O)(N1CCCCC1)N1CCN(c2cc(Cl)ccc2Cl)CC1	i	i	-8*	4	i	43
CC(=O)C1=C(c2ccccc2)NC(=S)NC1c1ccc(O)c(O)c1 (stereo not drawn)	i	i	i	6	i	-35
O=C(Nc1ccccc1C(=O)N1CCN(c2cccc(Cl)c2)CC1)C1=CSCCO1	i	i	-28*	0	i	48
Cc1ccc(S(=O)(=O)N2CCCC2)s1	i	i	i	-6	i	34
CC(=O)Nc1ncc(Cc2cccc(Cl)c2)s1	i	i	i	3	i	60*
N#Cc1c(SCc2ccc(Cl)cc2)sc(C(=O)c2ccccc2)c1N	i	i	i	6	i	89*
C[C@]1(C(=O)O)Cc2oncc2C[C@@H]1C(=O)O	i	i	i	-1	i	9
CCCn1nnnc1NCc1ccccc1OCc1cccs1	i	i	i	-1	i	-2
O=C(Nc1ccccc1)Nc1ccc(F)c([N+](=O)[O-])c1	i	i	i	0	25*	0
O=C(N/C(=C\c1ccc(Cl)cc1)C(=O)N1CCOCC1)c1ccc([N+](=O)[O-])cc1	i	i	i	-1	i	80*
CC(C)(C)c1ccc(-c2nnc(SCC(=O)O)n2N)cc1	i	i	i	2	i	75*
Cc1onc(-c2ccccc2Cl)c1C(=O)Nc1cccc2cccnc12	i	i	i	8	100*	1
S=c1[nH]nc(CCc2ccccc2)n1Cc1ccccc1	i	i	i	u	i	14
CCN(CC)S(=O)(=O)c1ccc(Oc2ccccc2OC)cc1	i	i	i	1	i	15
Cc1sc2ncnc(SC(C)C(=O)N3c4ccccc4Sc4ccccc43)c2c1C (stereo not drawn)	i	i	i	-3	i	3
O=C(C1CCN(S(=O)(=O)c2cccc3nsnc23)CC1)N1CCCc2ccccc21	i	i	i	2	i	60*
CCOC(=O)C1(Cc2ccccc2C(F)(F)F)CCN(CCCn2cccn2)CC1	i	i	-6.6*	1	i	23
Cc1cccc(Cn2nnc3ccccc32)c1O	i	i	i	3	i	x
CCc1cccc(CC)c1NC(=O)COC(=O)CCc1cc(OC)c(OC)c(OC)c1	i	i	i	x	i	-46
COC(=O)c1c(C)oc2ccc(N(C(=O)c3ccncc3)S(=O)(=O)c3ccccc3)cc12	i	i	i	2	i	41
CCCCn1c(-c2ccc([N+](=O)[O-])cc2)n[nH]c1=S	i	i	i	0	i	102*
O=C(NC1CCCc2ccccc21)C1CCCC1 (stereo not drawn)	i	i	i	-3	i	33
O=C(CCNC(=O)C1CCN(S(=O)(=O)c2ccccc2)CC1)NCc1ccncc1	i	i	-28*	-5	i	-16
SMILES	CHT PAM	CHT inh	ANO1 activ	HDAC3 inhib	ANO1 block	PHOSPHO1 block
CC[C@]12c3[nH]c4ccccc4c3CCN1C(=O)C(CC(=O)NCCC1=CCCCC1)C[C@@H]2C(=O)N1CCN(C(=O)C2CC2)CC1 (stereo partly drawn)	x	x	x	-3	x	x
CCC(CC)c1nnc(NC(=O)C2CC(=O)N(CCc3ccc(F)cc3)C2)s1 (stereo not drawn)	i	i	i	-3	i	3
COc1ccc(C(=O)CN2CCN(S(=O)(=O)c3cccc([N+](=O)[O-])c3)CC2)cc1OC	i	i	i	53*	i	-1
CCCc1c(O)nc(SC2CC(=O)N(c3cc(OC)ccc3OC)C2=O)[nH]c1=O (stereo not drawn)	i	i	i	2	i	15
O=C1/C(=C/c2cccc(F)c2)SC(=S)N1NS(=O)(=O)c1ccccc1	i	i	i	7	i	x
Cc1ncoc1C(=O)N1CCCC(CCC(=O)NCc2ccccc2F)C1 (stereo not drawn)	i	i	i	7	i	35
CN1CCN(c2nc3c(c(=O)[nH]c(=O)n3C)n2Cc2cccc(Br)c2)CC1	i	i	i	-2	i	20
Cc1ccc2nc3c(cc(C(=O)NC4CCS(=O)(=O)C4)n3Cc3ccccc3)c(=O)n2c1 (stereo not drawn)	i	i	i	-54	i	62*
O=C(Nc1nnc(-c2ccccc2Cl)o1)c1cccnc1	i	i	i	0	i	28
CSCCNC(=O)c1cccc(Cl)c1	i	i	i	3	i	8
CCOCCn1c(=O)c2c(nc3n2CC(C)CN3CCc2ccccc2)n(C)c1=O (stereo not drawn)	i	i	i	5	i	31
O=C1c2cccc3c2[C@H](CCC3)CN1[C@@H]1CN2CCC1CC2	i	i	x	2	i	x
COc1ccc(N(CC(=O)NC2CCCC2)C(=O)c2csnn2)cc1	i	i	i	-2	i	2
CCn1c(=N)c(C(=O)OC)cc2c(=O)n3ccccc3nc21	x	x	x	x	x	3
COc1ccc(S(=O)(=O)Nc2ccc(F)c(F)c2)cc1Cl	i	-6.4*	i	2	i	25
Cc1cccc(C2=NN(c3ccc(Br)cc3)[C@@H](C(=O)N3CCOC3=O)[C@@H]2c2ccc([N+](=O)[O-])cc2)c1	x	x	i	x	x	x
O=C(COC(=O)CCc1nc2ccccc2c(=O)[nH]1)NCc1ccc(F)cc1	i	i	i	-3	i	-15
COC(=O)c1ccc(COC(=O)c2[nH]c(C)c(C(C)=O)c2C)o1	i	i	i	-3	100*	12
COc1cc(OC)c(C2CC(=O)N3CN(C)CSC3=C2C#N)cc1OC (stereo not drawn)	i	i	i	31*	i	48
Cn1c(-c2ccc(-c3ccccc3)cc2)c[nH]c1=S	i	i	i	-13	i	95*
Cc1cccc(Nc2ccncc2S(=O)(=O)NC(=O)NC(C)C)c1	i	i	i	0	i	36
O=C(CSc1ncccc1-c1nc2ccccc2[nH]1)N1CCCCC1	i	i	i	-1	i	89*
O=C(NC12CC3CC(CC(C3)C1)C2)c1cnccn1	i	i	i	-11	i	26
